# Test results as given in PubChem BioAssay AID686978 (National Center for Advancing Translational Sciences (NCATS), 2013).
# The campaign covered roughly 420,000 compounds. About 64,000 (15%) were called active. About 27% were inconclusive and are not listed. The list is a sample of the results. Unmarked numbers belong to inactive results. Calls come from the whole dose curve; as a rule, active = well fitted inhibition curve with a large enough effect; inconclusive = small, poorly fitted or top-dose-only effect; inactive = flat fitted curve, though single readings scatter.
# Experiment: qHTS for Inhibitors of human tyrosyl-DNA phosphodiesterase 1 (TDP1): qHTS in cells in absence of CPT; note: nearly all actives have a fitted effect of over 55% in size
# Conditions: DT40 Tdp1-/- hTDP1 cells, no CPT, ATP luminescence, 48 h; activity change, negative = growth inhibition: at 46.2 µM (top of the series)
# How it was run: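 Growth kinetics read by CellTiter-Glo luminescence after ≥48 hr at 37 °C. Cells: DT40 Tdp1-/- stably carrying human TDP1, 400 per well, compound exposure in the absence of CPT (DMSO vehicle).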
# % is set by controls: 0 for no effect and ±100 for the full control effect; potency is the fitted concentration of half-maximal effect.
Structure (SMILES),"activity change, negative = growth inhibition [%]",Potency
O=C(O)c1ccccc1CSc1nc2ccccc2s1,-19.5,
COc1ccccc1NC(=O)CSc1nnc(C)n1CC1CCCO1 (configuration not stated),-4.72,
S=C(c1ccccc1)N1CCCC1,0.14,
COc1ccc(NC(=O)c2cccc(Cl)c2)c[n+]1[O-],-0.558,
O=S(=O)(Nc1ccccn1)c1cccc(S(=O)(=O)c2ccc(Cl)cc2)c1,-14,
CCCC[C@@H]1CN=C(N)N1CCCC,,7.31 µM (active)
Cc1ccccc1NC(=O)c1cc(S(=O)(=O)N2CCOCC2)cs1,-11.8,
O=S1(=O)N=C(N(CCO)/N=C/c2ccccc2F)c2ccccc21,,0.92 µM (active)
COc1ccc(NC(=O)C2C3CCC(O3)C2C(=O)O)cc1OC (configuration not stated),21.9,
CN1C(=O)c2ccccc2C(C(=O)NCCCN2CCCC2)C1c1c[nH]c2ccccc12 (configuration not stated),-16.9,
O=C(COC(=O)c1ncc(Cl)c(Cl)c1Cl)NNC(=O)c1ccccc1,-13.8,
Cc1occc(=O)c1OCc1ccc(F)cc1,5.6,
C/C(=N\NC(=O)Cc1ccc(Br)cc1)c1cccnc1,6,
COC(=O)Cn1c(O)c(N=NC(=O)OC)c2ccccc21,-1.25,
Cc1nc2ccc(C(=O)N3CCN(c4ccccc4)CC3)cc2s1,-8.77,
COc1cccc(OCCn2c(-c3ccc(Br)cc3)nc3ccccc3c2=O)c1,-7,
CCc1nc(NCCO)c(C#N)c2c1CCCC2,2.76,
Brc1ccc(-c2nn[nH]n2)cc1,-10.9,
Cc1cccc(N(CC(=O)N2CCOCC2)S(C)(=O)=O)c1,-1.19,
CCCCNc1c(-c2cccc(Sc3ccc(OC)cc3)c2)nc2ccccn12,,20.6 µM (active)
O=C(Nc1nc(-c2cccnc2)cs1)c1ccccc1F,3.03,
CC(CNC(=O)c1ccc(N)cc1)NC(=O)c1ccc(N)cc1 (configuration not stated),-21,
COc1ccc(-c2cc(C(=O)N(C)Cc3ccc(OC)c(OC)c3OC)c3ccccc3n2)cc1OC,,18.4 µM (active)
CS(=O)(=O)N1CCN(C(=O)Cc2ccccc2)CC1,-5.14,
COc1cc(C(=O)Nc2cc(C(F)(F)F)ccc2N2CCOCC2)ccc1O,-18.6,
COc1cc(OC)c(NC(=O)Cc2ccc(-n3c(C)nc4cccnc43)cc2)cc1Cl,,14.6 µM (active)

Structure (SMILES),"activity change, negative = growth inhibition [%]",Potency
CC(=O)OC[C@@H]1CN(Cc2ccccc2)C[C@H](n2cnc3c(NCc4ccco4)ncnc32)O1,-11.8,
O=C(Oc1ccccc1)c1ccc2nccnc2c1,2.88,
O=S(=O)(c1ccccc1)c1nc(-c2ccccc2F)oc1NCc1cccnc1,5.86,
CCCCN(CCCC)CCCNC(=O)CN1C(=O)COc2ccc(S(=O)(=O)N3CCC(C)CC3)cc21,,9.2 µM (active)
COc1ccc2c(c1)C(C)=CC(C)(C)N2C(=O)CNCc1ccc2c(c1)OCO2,,20.6 µM (active)
COc1ccc(-c2cn3cccnc3n2)cc1,-25.2,
CCOc1ccc(NC(=O)c2ccc(CSc3nnnn3C)cc2)cc1,-21,
CC1=NC2(CCCc3c2no[n+]3[O-])N(O)C1(C)C (configuration not stated),-12,
COC(=O)c1c(NC(=O)C2CC(C)=C(C)CC2C(=O)O)sc2c1CCCCC2 (configuration not stated),-17.4,
COCCCn1c(CCC(=O)O)ccc1-c1ccc(F)cc1,-4.41,
CCC(Cc1ccccc1)NC(=O)C1CCCCC1 (configuration not stated),-2.07,
CCCCN(CCCC)CCNC(=O)CN1C(=O)COc2ccc(S(=O)(=O)N3CCOCC3)cc21,-17.6,
COCc1nc2ccccc2n1Cc1ccccc1Br,,16.4 µM (active)
COCCn1nnnc1CN1CCC(NC(=O)Nc2cccc(OC)c2)CC1,-6.87,
CSc1nc2ccccc2cc1/C=C(\C#N)c1ccc(Cl)cc1Cl,-23.3,
COc1cc(Cl)c(C)cc1NC(=O)CSc1nnc(CN2CCCC2)o1,21.9,
Cc1ccc(C(=O)COC(=O)CCN2C(=O)C3C4CC(C(Br)C4Br)C3C2=O)cc1 (configuration not stated),2.81,
CCn1c(C)c(C)c2cc(C(=O)NCCc3cc(OC)ccc3OC)ccc21,,14.6 µM (active)
CCN1C(=O)[C@@H]2[C@@H](c3ccc(-c4cccc(Cl)c4)cc3)N3CCC[C@@]3(C(=O)OC)[C@@H]2C1=O,,16.4 µM (active)
CN(C)S(=O)(=O)c1ccc(NC(=O)N2CCOCC2)cc1,-20.5,
CC1=C(C(=O)N2CCOCC2)CC(CC(=O)NCc2ccco2)C(=O)N1Cc1ccc(F)cc1 (configuration not stated),-16.3,
C=CCSC1=C(C#N)C(c2cc(Br)c(O)c(OC)c2)CC(=O)N1 (configuration not stated),-1.88,
CN(CC(=O)Nc1ccccc1Cl)C(=O)COc1cccc2c1OC(C)(C)C2,-23.2,
O=C(Nc1ccccc1N1CCCCC1)c1cccc(F)c1,-14.5,
CCc1ccc(C2C(C#N)=C(N)Oc3n[nH]c(CC(=O)OC)c32)cc1 (configuration not stated),-4.43,
CCN(CC)S(=O)(=O)c1ccc2nc(CSc3nnnn3-c3ccc(O)cc3)[nH]c2c1,-27.3,
